tim23-1 inh = growth inhibitors of tim23-1 mutant yeast, primary screen, luminescence, uHTS; S. cerevisiae tim23-1 growth, BacTiter-Glo luminescence, 24 h; inhibition, % at 20 µM; 330,000 compounds, 1.3% hits;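 active = growth inhibition of the mutant yeast at or above 50%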;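 note: temperature-sensitive mutant grown at 25 °C; plate controls were DMSO-treated mutant yeast for no effect and medium wells lacking yeast for full effect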
tim10-1 inh = growth inhibitors of tim10-1 mutant yeast, primary screen, luminescence, uHTS; inhibition, % at 20 µM; 330,000 compounds, 2.2% hits; S. cerevisiae tim10-1 ts strain growth, BacTiter-Glo, 24 h; AID 463190, 2010;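 active = inhibition of at least 40%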;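 note: mutant grown at 25 °C; 0% = DMSO wells with yeast and 100% = wells holding no yeast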
TIM10 inh = growth inhibitors of isogenic TIM10 control yeast, primary screen, counter-screen for tim10-1 yeast inhibitor project, luminescence, uHTS; S. cerevisiae TIM10 strain growth, BacTiter-Glo luminescence, 24 h; inhibition, % at 10 µM; 330,000 compounds, 1.4% hits;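 active = inhibition of 40% or more at the single tested concentration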;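 note: wild-type TIM10 isogenic control strain grown at permissive 25 °C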
NLRP3 yeast inh = NALP3 inflammasome inhibitors in reconstituted yeast, primary screen, luminescence, uHTS. Yeast reconstituted NLRP3/ASC/caspase-1, beta-gal luminescence, 24 h. inhibition, % at 10 µM. 330,000 compounds, 0.39% hits;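 active = inhibition of 50% or more; inactive = inhibition below 50%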;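 note: plate controls were induced DMSO wells for no effect and uninduced yeast grown without galactose for full effect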
PfHsp90 yeast 2 = growth inhibition of PfHsp90-expressing yeast, primary screen, antimalarial PfHsp90 inhibitor project, S. cerevisiae, BacTiter-Glo luminescence, single point, set 2. inhibition, % at 9.4 µM. BacTiter-Glo ATP, 48 h; yeast lacking PDR1 and PDR3 efflux regulators. AID 504621, 2011. 310,000 compounds, 0.32% hits;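 active = every replicate shows inhibition above about 80%, whatever the replicate mean, limit read from the data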;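 note: 0% = DMSO neutral controls and 100% = 20 µM radicicol positive controls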
tim10-1 conf = growth inhibitors of tim10-1 mutant yeast, confirmation, single concentration, luminescence, S. cerevisiae. shares compounds with tim10-1 inh. S. cerevisiae tim10-1 ts strain growth, BacTiter-Glo, 24 h. inhibition, % at 20 µM. 7,400 compounds, 56% hits. AID 463213, 2010;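 active = inhibition of yeast growth at or above a set limit in either of two repeat tests at 20 µM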;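 note: tim10-1 mutant grown at permissive 25 °C to find synthetic lethal compounds; 0% = DMSO yeast wells and 100% = medium wells without yeast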
TIM10 conf = growth inhibitors of wild-type TIM10 yeast, confirmation, counter-screen for tim10-1 synthetic lethality project, single concentration, luminescence, S. cerevisiae; shares compounds with TIM10 inh; S. cerevisiae tim10 strain growth, BacTiter-Glo luminescence, 24 h; inhibition, % at 10 µM; 4,600 compounds, 63% hits;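 active = inhibition of yeast growth at or above a set limit in either of two replicates at 10 µM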;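 note: this counterscreen used the strain with wild-type TIM10; 0% = yeast with DMSO and 100% = medium wells lacking yeast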
tim23-1 confirm = tim23-1 mutant yeast growth inhibitors, confirmation, luminescence, single concentration. inhibition, % at 20 µM. S. cerevisiae tim23-1 growth, BacTiter-Glo luminescence, 24 h. 4,400 compounds, 83% hits. shares compounds with tim23-1 inh;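 active = inhibition above about 39% in either of two replicate wells at 20 µM, limit read from the data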;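 note: temperature-sensitive tim23-1 mutant grown at 25 °C; 0% = DMSO wells with yeast and 100% = medium wells without yeast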
* marks the source's active call; other numbers are inactive results; . = not tested or not shown. In the library only some 3.7% were active in any assay of this set; here they are far more common.

SMILES	tim23-1 inh	tim10-1 inh	TIM10 inh	NLRP3 yeast inh	PfHsp90 yeast 2	tim10-1 conf	tim23-1 confirm	others
Cc1ccc2nc(NCCCO)nc(-c3ccccc3)c2c1	-21	1	20	9	24	.	.
COc1ccccc1N1CCN(C(=O)C(C)NC(=O)c2cccc([N+](=O)[O-])c2)CC1 (centres undefined)	17	8	-8	4	10	.	.
O=C(NC1CCN(C(=S)NCc2ccco2)CC1)c1cccc(F)c1	6	-2	11	5	-8	.	.
Cc1ccc(-c2nnc(N3CCN(C(=O)c4cccs4)CC3)c3ccccc23)cc1	69*	55*	30	30	-6	50*	59*
O=C(C=Cc1ccccc1Cl)c1ccccc1	.	.	.	.	-45	.	.
O=C1C(=O)N(Cc2cccs2)c2ccccc21	5	-9	-9	0	-22	.	.
COc1ccc(C(=O)O/N=C(\C)c2ccccc2)cc1	45	19	29	48	34	.	.
Cc1cccn2cc(-c3ccc(S(=O)(=O)N4CCCCC4)cc3)nc12	45	62*	48*	-46	8	70*	.	TIM10 conf=63*
N#C/C(=C\c1cc(Br)ccc1F)C(=O)NC1CC1	90*	77*	51*	15	-9	60*	91*	TIM10 conf=80*
CCOc1cc(-c2cc(-c3ccc(N)cc3)nc(N)c2C#N)ccc1O	50*	41*	18	10	-8	15	53*
Nn1c(COc2ccccc2F)nnc1SCC(=O)NC1CCS(=O)(=O)C1 (centres undefined)	-1	0	-9	3	-3	.	.
Cc1ccc(NC(=O)CN2C(=O)NC(C)(C3CC3)C2=O)cc1S(=O)(=O)N1CCCCC1 (centres undefined)	6	-1	-5	15	-6	.	.
CC(C)(C)OC(=O)C[C@@H]1C/C=C\C[C@@H](CC(=O)NCCO)C(=O)NCCOC1=O	-16	-10	0	-10	-14	.	.
O=C(NCCc1ccccc1)C(=O)c1c(-c2ccccc2)cc2ccccn12	53*	51*	27	18	-39	36*	54*
CCCOc1ccc(N)cc1N	56*	50*	22	23	-20	19	36
Cc1ccc(NC(=O)C/C(N)=N/OC(=O)Nc2ccc(C)c(Cl)c2)cc1	14	27	38	2	8	.	.
CCOc1ccc(C(C)(C)C)cc1S(=O)(=O)n1nc(C)cc1C	54*	46*	46*	31	32	41*	51*	TIM10 conf=0
CCNC(=S)NNC(=O)c1cc(-c2cccc(OC)c2)nc2ccccc12	56*	56*	40	15	-17	50*	54*
O=C(NCCOC12CC3CC(CC(C3)C1)C2)c1cccc(Br)c1	53*	42*	44*	30	-17	33*	46*	TIM10 conf=46*
Cc1ncoc1C(=O)NC1CC(C)(C)Cc2c1cnn2-c1ccccc1 (centres undefined)	9	16	9	28	-2	.	.
COC(=O)c1c(NC(=O)C(=O)N2CCOCC2)sc2c1CCC2	22	24	11	28	1	.	.
CC(C)c1onc(C(=O)Nc2cccc(Cl)c2)c1[N+](=O)[O-]	37	45*	41*	11	-7	37*	.	TIM10 conf=39*
N#Cc1cc(N)ccc1Sc1ccc(Cl)cc1	69*	55*	4	29	-16	31*	48*
CCCCOc1ccc(C(=O)CCN2CCCCC2)cc1	50*	47*	4	37	5	17	66*
